Reference: paper PMC4242493, “Sequence specificity incompletely defines the genome-wide occupancy of Myc”
The full ranking holds about 33,000 sequences; the median of “normalized occupancy” is about 0.075, and the highest 2% start at about 0.095. Shown is part of a subset that was picked to be rich in the highest values.

Molecular target: MaxL homodimer (Homo sapiens, UniProt P61244 1-160)
Assay: universal protein-binding microarray (PBM); PBS-based mixture, 10 nM His-tagged protein dimer, 2% milk, 200 ng/uL BSA, 50 ng/uL salmon testes DNA, 0.02% TX-100; detection with Alexa 488 anti-His antibody;; high values mean tight binding
Settings: protein: recombinant; tags: C-terminal His-tag (pET21a); chain copies: 2; dsDNA, one strand shown
Method in brief: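 A His-tagged protein dimer at 10 nM was incubated on Agilent 4 x 44 K arrays of the 'all 10-mer' universal design, then labelled with 10 ng/μL fluorophore-conjugated anti-His antibody and scanned on a GenePix 4400A. A fluorescence intensity was assigned to each 8-mer. Binding occupancy is each such intensity normalised to that of the highest-ranked one.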

MaxL homodimer, sequence (P61244 whole entry): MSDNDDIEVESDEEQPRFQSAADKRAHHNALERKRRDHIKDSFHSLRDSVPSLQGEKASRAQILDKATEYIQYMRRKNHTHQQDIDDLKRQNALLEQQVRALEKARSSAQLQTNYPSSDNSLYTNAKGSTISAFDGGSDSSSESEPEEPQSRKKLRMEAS

| Sequence | binding signal [normalized occupancy] |
| --- | --- |
| ACATGAGC | 0.0906 |
| ACACGCTC | 0.0924 |
| AACCTTGT | 0.0729 |
| CATGTATA | 0.089 |
| GGTAACTA | 0.077 |
| ACCAGAAC | 0.0763 |
| AGTGGGTG | 0.0863 |
| AGCATTCC | 0.0752 |
| CGATGTGC | 0.0807 |
| AAACGTTG | 0.0765 |
| TCACGTAA | 0.086 |
| AAGCATTC | 0.0773 |
| ACGACGTG | 0.0963 |
| ATATGTGA | 0.0878 |
| CTTTCCAA | 0.0733 |
| CCATGCAC | 0.0969 |
| TCATGCGA | 0.0877 |
| AGACATGG | 0.0832 |
| GAACGCTA | 0.0771 |
| ATGTGTCA | 0.101 |
| GACGCTTA | 0.0768 |
| GCAATCAC | 0.0763 |
| CCTCGTTA | 0.0752 |
| AACGCATG | 0.121 |

| Sequence | binding signal [normalized occupancy] |
| --- | --- |
| CTGACCTC | 0.0774 |
| CTGCATTC | 0.0735 |
| TAACATGA | 0.0906 |
| CGCGCGGA | 0.0836 |
| GTGTGAGA | 0.0806 |
| GCGTGGAC | 0.0976 |
| CTACTTGA | 0.0752 |
| GGGCGTTA | 0.0774 |
| AACGTGAC | 0.109 |
| CAAATGGG | 0.0805 |
| CCGCATTC | 0.072 |
| GGTAACGA | 0.0778 |
| AATGAGGC | 0.0776 |
| CAACCTAA | 0.0744 |
| GCATGATA | 0.0994 |
| CAGGGGGA | 0.0851 |
| CACCACGA | 0.082 |
| AAAACGTT | 0.0743 |
| AACTTATT | 0.0797 |
| AGTGGTCG | 0.0719 |
| AGCATGTG | 0.164 |
| ACGCATGG | 0.136 |
| AACGACTG | 0.0722 |
| CTACGTGA | 0.0799 |

| Sequence | binding signal [normalized occupancy] |
| --- | --- |
| ATGCCAAA | 0.0777 |
| CACCCATC | 0.0827 |
| AGTCACAC | 0.0886 |
| GCGGGTCA | 0.0811 |
| ACCATGCA | 0.0972 |
| AAACATGG | 0.0874 |
| CTGGGGAA | 0.0741 |
| TAGTTTGA | 0.0723 |
| ACTTGTAG | 0.073 |
| CATGAGTC | 0.091 |
| CACGCGTC | 0.119 |
| AACATGGC | 0.0896 |
| AACGCTAG | 0.0726 |
| GCGTGTAC | 0.1 |
| GTTTAGAA | 0.0757 |
| GACGAGAC | 0.0761 |
| AAGGTGGA | 0.0747 |
| TTCTCAAA | 0.0808 |
| ACAGCATA | 0.0896 |
| GGAATCCC | 0.0772 |
| AGAATGGC | 0.0756 |
| ACCACGGG | 0.0834 |
| ATCGTTCG | 0.0755 |
| AAACCACG | 0.0972 |

| Sequence | binding signal [normalized occupancy] |
| --- | --- |
| ACGCGTGG | 0.139 |
| ACGGCGTG | 0.0958 |
| TATTACAA | 0.0802 |
| ATCCACAG | 0.078 |
| ACGCGAAG | 0.0765 |
| GTTTCTTA | 0.0733 |
| CCTTCAGA | 0.0732 |
| GATGCATC | 0.0787 |
| GTGGGGCA | 0.0781 |
| CAATGCCG | 0.0728 |
| CGCACGCA | 0.0894 |
| CTGTCGTA | 0.0747 |
| CCGTGGAC | 0.0739 |
| TCACATGA | 0.109 |
| ACACATTA | 0.0926 |
| GTCATCGA | 0.0798 |
| AACGTGCC | 0.096 |
| ACCACGAG | 0.115 |
| CAGCATAA | 0.0808 |
| ATAATGCC | 0.0813 |
| CGGCATAC | 0.0757 |
| AACGCTTC | 0.0768 |
| CAGCACAC | 0.0857 |
| CAACCCAC | 0.082 |

| Sequence | binding signal [normalized occupancy] |
| --- | --- |
| ACGCCATC | 0.0794 |
| AAAATTAG | 0.0735 |
| CACATGCG | 0.159 |
| GTAGGCTA | 0.0748 |
| CATGTTCG | 0.0882 |
| AAGCGTTG | 0.076 |
| CACGCTGC | 0.131 |
| AATGTGCA | 0.0888 |
| CGAAGGTA | 0.0721 |
| TCGTGACA | 0.0851 |
| AGATTGGA | 0.0757 |
| GATGCGAC | 0.0759 |
| TCACGCGA | 0.11 |
| AAGGTGCC | 0.0753 |
| TGACTCAA | 0.0763 |
| CCGTCATC | 0.0727 |
| CACGCCTC | 0.0974 |
| ACATGGGT | 0.1 |
| AGCATAGG | 0.0718 |
| ATTTTCTA | 0.0856 |
| CACGAGAA | 0.0893 |
| TCACTGCA | 0.075 |
| ATGTGTGA | 0.102 |
| GCGTGCTA | 0.117 |

| Sequence | binding signal [normalized occupancy] |
| --- | --- |
| CCTATGCG | 0.0749 |
| GCACGTGC | 0.834 |
| ATCTAGTG | 0.078 |
| CTATGCGC | 0.075 |
| AGCATACA | 0.087 |
| CGAGGGCA | 0.0765 |
| CTGTGGCA | 0.0739 |
| CAAGCATG | 0.105 |
| CGGAGGTA | 0.0743 |
| GACATGGA | 0.0844 |
| ACTTGGTA | 0.0735 |
| AAACACAG | 0.0769 |
| ACCACCTG | 0.106 |
| CTCGTGGA | 0.103 |
| CCTAAGGA | 0.0757 |
| ACGCATAG | 0.0818 |
| CATTGGCG | 0.0762 |
| TGGGTCAA | 0.0772 |
| ACAGGCAT | 0.0804 |
| AAGCTATC | 0.0722 |
| ATATGCGA | 0.0834 |
| ACGGCATG | 0.103 |
| GACATGAC | 0.0811 |
| CACATGGG | 0.166 |
